Structures are written as SMILES. Calls of active or inactive are those of the source. The calls were made as follows: active = hit-call score of the fitted dose curve at least 0.9, where 1 is the maximum; inactive = score below 0.9.

As usually defined, the AC50 is the concentration giving half of the maximal activity seen.

Test [1] can be described thus: ATG_M_32_CIS: Attagene CIS-FACTORIAL HepG2 Assay for M32 Transcription Factor (Internal Marker) (AID 2282949).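 Also: background control marker of the multiplexed CIS panel rather than a real target.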 The settings on record: HepG2 Attagene cis-factorial M32 reporter, mRNA; actives raise or lower the signal. The method in brief:
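Using DMSO as baseline, bidirectional curve fits were applied to reporter mRNA signals. These came from transiently transfected HepG2 cells exposed for 24 h, with RNA analysed by RT-PCR, FAM primer extension, HpaI digestion and CE.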

Test [2] in a line: ATG_M_06_CIS: Attagene CIS-FACTORIAL HepG2 Assay for M06 Transcription Factor (Internal Marker) (AID 2282950). The note with it: HepG2 Attagene CIS-FACTORIAL M06 internal marker reporter; actives raise or lower the signal. The method in brief: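 Serves as a background control readout. Transfected HepG2 exposed to compounds for 24 h, then reporter transcripts quantified by fluorescent RT-PCR and capillary electrophoresis. Both directions fitted against DMSO baseline.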

For test [3], the target named is Hypoxia-inducible factor 1-alpha (Homo sapiens) (UniProt Q16665). Briefly: ATG_HIF1a_CIS: Attagene CIS-FACTORIAL HepG2 Assay for human Hypoxia Inducible Factor 1 (HIF1A) (AID 2282951). The note with it: HepG2 Attagene cis-factorial HIF1a reporter transcription; actives raise or lower the signal. Put shortly:
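Measures endogenous transcription-factor activity through cis-regulated reporter mRNA in HepG2. Cells dosed 24 h; transcripts quantified by RT-PCR with 6-FAM-labelled products separated by capillary electrophoresis; DMSO serves as negative control.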

The target in test [4] is Hepatocyte nuclear factor 6 (Homo sapiens) (UniProt Q9UBC0). Kind of test: ATG_HNF6_CIS: Attagene CIS-FACTORIAL HepG2 Assay for human Hepatocyte Nuclear Factor 6 (HNF6) (AID 2282952). The note with it: HepG2 Attagene cis-factorial HNF6 reporter transcription; actives raise or lower the signal. The method in brief:
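Endogenous transcription factor activity in human HepG2 liver cells was captured through cis-regulated reporter constructs. After 24 h treatment, reporter mRNA was measured by RT-PCR with capillary electrophoresis, and activity was fitted in both directions relative to DMSO.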

Test [5] deals with Heat shock factor protein 1 (Homo sapiens) (UniProt Q00613). Kind of test: ATG_HSE_CIS: Attagene CIS-FACTORIAL HepG2 Assay for human Heat Shock Transcription Factor 1 (HSE) (AID 2282953). The settings on record: HepG2 HSE cis-reporter, Attagene RNA transcription; actives raise or lower the signal. Put shortly: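 Endogenous transcription factor activity in transiently transfected HepG2, read as reporter mRNA by RT-PCR with fluorescent capillary electrophoresis after 24 h. Gain or loss of signal fitted versus DMSO baseline.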
Heat shock factor protein 1 (Homo sapiens), sequence (Q00613 whole entry, looked up): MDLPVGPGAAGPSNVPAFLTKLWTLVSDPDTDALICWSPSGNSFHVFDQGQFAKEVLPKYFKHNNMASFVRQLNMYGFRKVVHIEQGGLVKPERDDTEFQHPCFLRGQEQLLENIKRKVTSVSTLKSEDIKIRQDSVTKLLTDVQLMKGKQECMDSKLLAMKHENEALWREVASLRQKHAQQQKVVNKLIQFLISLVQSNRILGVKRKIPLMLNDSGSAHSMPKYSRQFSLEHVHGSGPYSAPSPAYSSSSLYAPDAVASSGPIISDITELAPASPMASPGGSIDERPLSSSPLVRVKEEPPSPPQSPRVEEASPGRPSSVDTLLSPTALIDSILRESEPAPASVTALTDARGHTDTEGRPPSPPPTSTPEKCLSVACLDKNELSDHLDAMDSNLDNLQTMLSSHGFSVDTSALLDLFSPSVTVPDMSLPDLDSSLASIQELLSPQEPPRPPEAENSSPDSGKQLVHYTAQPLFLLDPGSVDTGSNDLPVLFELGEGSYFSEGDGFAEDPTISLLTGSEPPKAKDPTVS

Test [6] can be described thus: ATG_MRE_CIS: Attagene CIS-FACTORIAL HepG2 Assay for human Metal Responsive Element (MRE) (AID 2282954). The settings on record: HepG2 MRE cis-reporter transcription, Attagene multiplex; actives raise or lower the signal. Put shortly:
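RT-PCR/capillary electrophoresis readout of reporter mRNA, 24 h post-dosing, in HepG2 cells transfected with multiplexed cis-regulated reporter constructs. Gain or loss of signal fitted bidirectionally against DMSO baseline.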

The target of test [7] is Paired box protein Pax-6 (Homo sapiens) (UniProt P26367). Kind of test: ATG_Pax6_CIS: Attagene CIS-FACTORIAL HepG2 Assay for human Paired Box 6 (PAX6) (AID 2282956). The settings on record: HepG2 CIS-FACTORIAL PAX6 reporter transcription, RNA readout; actives raise or lower the signal. The method in brief: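 Read-out is reporter transcript level, measured by RT-PCR with fluorescent primer extension and capillary electrophoresis after 24 h dosing of transfected HepG2 cells. Activity in either direction fitted relative to DMSO control.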
Paired box protein Pax-6 (Homo sapiens), sequence (P26367 whole entry, looked up): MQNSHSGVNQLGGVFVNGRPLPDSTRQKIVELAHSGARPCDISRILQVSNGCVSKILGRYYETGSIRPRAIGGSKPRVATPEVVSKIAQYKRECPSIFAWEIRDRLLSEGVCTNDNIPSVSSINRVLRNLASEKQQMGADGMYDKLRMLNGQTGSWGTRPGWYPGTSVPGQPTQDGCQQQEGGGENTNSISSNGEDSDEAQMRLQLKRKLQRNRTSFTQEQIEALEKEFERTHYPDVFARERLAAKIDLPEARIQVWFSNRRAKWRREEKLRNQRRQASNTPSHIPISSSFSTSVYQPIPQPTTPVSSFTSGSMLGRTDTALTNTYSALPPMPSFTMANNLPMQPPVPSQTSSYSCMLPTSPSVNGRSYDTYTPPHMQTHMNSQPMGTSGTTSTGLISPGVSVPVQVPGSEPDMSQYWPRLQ

Test [8] can be described thus: ATG_RORE_CIS: Attagene CIS-FACTORIAL HepG2 Assay for human RAR-related Orphan Receptor Element (RORE) (AID 2282959). The settings on record: HepG2 Attagene cis-factorial RORE reporter, mRNA; actives raise or lower the signal. The method in brief:
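Cells were HepG2 carrying transfected cis-regulated reporter constructs, dosed for 24 hours. Total RNA was reverse-transcribed and reporter cDNA amplified, fluorescently labeled and sized by capillary electrophoresis. Activity was fitted bidirectionally relative to DMSO.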

Test [9] is described as follows: ATG_Sox_CIS: Attagene CIS-FACTORIAL HepG2 Assay for human SRY-box transcription factor (SOX) (AID 2282960). The note with it: HepG2 Attagene cis-factorial SOX reporter, mRNA; actives raise or lower the signal. The method in brief: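 Transient MRTU transfection of HepG2; 24 h compound incubation; TriZol RNA, oligo(dT) RT, PCR, 6-FAM primer extension, HpaI cut, CE. Bidirectional fit, DMSO = baseline.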

The target of test [10] is Transcription factor Sp1 (Homo sapiens) (UniProt P08047). Briefly: ATG_Sp1_CIS: Attagene CIS-FACTORIAL HepG2 Assay for human Specificity Protein 1 (Sp1) (AID 2282961). The settings on record: HepG2 Sp1 cis-reporter transcription, actives raise or lower the signal. The method in brief:
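Endogenous Sp1 activity was gauged in human liver HepG2 cells bearing transfected reporter units under a cis-regulating promoter. After 24 h dosing, reporter mRNA was quantified by RT-PCR with capillary electrophoresis, and activity fitted bidirectionally versus DMSO.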

Test [11] in a line: ATG_SREBP_CIS: Attagene CIS-FACTORIAL HepG2 Assay for human Sterol Regulatory Element Binding (SREBP) (AID 2282962). The settings on record: HepG2 Attagene cis-factorial SREBP reporter, mRNA; actives raise or lower the signal. Put shortly:
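Endogenous SREBP activity read as cis-element-driven reporter transcript in transiently transfected HepG2, 24 h post-dosing; quantified via RT-PCR plus capillary electrophoresis of fluorescent fragments. Gain or loss of signal fitted relative to DMSO baseline.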

Test [12] concerns the target Signal transducer and activator of transcription 3 (Homo sapiens) (UniProt P40763). Kind of test: ATG_STAT3_CIS: Attagene CIS-FACTORIAL HepG2 Assay for human Signal Transducer and Activator of Transcription 3 (STAT3) (AID 2282963). The settings on record: HepG2, Attagene cis-factorial STAT3 reporter transcription; actives raise or lower the signal. The method in brief:
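Readout: fluorescent reporter mRNA fragments resolved by capillary electrophoresis. Setup: HepG2 transfected with MRTUs reporting endogenous transcription-factor activity, dosed 24 h. Gain or loss of signal fitted bidirectionally against DMSO control.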

Test [13] is described as follows: ATG_TA_CIS: Attagene CIS-FACTORIAL HepG2 Assay for human TA Basal Promoter (AID 2282964). The note with it: HepG2 Attagene CIS-factorial TA basal promoter reporter; actives raise or lower the signal. The method in brief: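 Background-control readout: TA basal promoter reporter mRNA, fitted in both directions relative to DMSO. Measured by RT-PCR and capillary electrophoresis 24 hours after treating HepG2 human liver cells transiently carrying multiplexed cis-regulated reporter constructs.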

Test [14] can be described thus: ATG_TCF_b_cat_CIS: Attagene CIS-FACTORIAL HepG2 Assay for human T-Cell-Factor with beta-catenin (TCF/b-cat) (AID 2282965). The settings on record: HepG2 TCF/beta-catenin cis-reporter transcription, actives raise or lower the signal. Put shortly: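 Cells of the HepG2 line carry transiently transfected reporter units whose promoters respond to endogenous factors. Twenty-four hours post-dosing, reporter mRNA induction is measured by fluorescent RT-PCR and capillary electrophoresis, with DMSO as baseline.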

Test [15] is described as follows: ATG_TAL_CIS: Attagene CIS-FACTORIAL HepG2 Assay for human TAL Basal Promoter (AID 2282966).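 Also: background control endpoint measuring basal TAL promoter reporter mRNA not a specific factor.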 The settings on record: HepG2 Attagene cis-factorial TAL promoter reporter; actives raise or lower the signal. Put shortly: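 Endogenous transcription-factor activity is sensed in HepG2 cells through transfected cis-promoter reporter constructs. After 24 h dosing, reporter transcripts are quantified by RT-PCR and capillary electrophoresis. Gain or loss of signal is fitted relative to DMSO.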

The nature of test [16]: ATG_TGFb_CIS: Attagene CIS-FACTORIAL HepG2 Assay for human Transforming Growth Factor (TGF) (AID 2282967). The settings on record: HepG2 Attagene CIS TGFb reporter, mRNA transcription; actives raise or lower the signal. Put shortly:
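Endogenous TGFB1-linked transcription factor activity read as reporter mRNA via RT-PCR and capillary electrophoresis, 24 h after dosing transiently transfected HepG2 cells. Gain or loss of signal fitted relative to DMSO.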

Test [17] can be described thus: ATG_VDRE_CIS: Attagene CIS-FACTORIAL HepG2 Assay for human Vitamin D Receptor Element (VDRE) (AID 2282968). The settings on record: HepG2 VDRE cis-reporter transcription, actives raise or lower the signal. Put shortly:
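Transient MRTU transfection of HepG2, 24 h compound exposure. Readout: reporter transcripts via RT-PCR and capillary electrophoresis, fluorescence. Bidirectional fit vs DMSO.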

Test [18] can be described thus: ATG_PBREM_CIS: Attagene CIS-FACTORIAL HepG2 Assay for human Phenobarbital-responsive Enhancer Module (PBREM) (AID 2282955). The note with it: HepG2 PBREM cis-reporter, Attagene multiplexed transcription; actives raise or lower the signal. Put shortly:
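Fluorescence of labelled reporter cDNA fragments, resolved by capillary electrophoresis, gives mRNA induction in transfected HepG2 cells treated for 24 h; DMSO serves as negative control and baseline.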

Test [19] is described as follows: ATG_PXRE_CIS: Attagene CIS-FACTORIAL HepG2 Assay for human Pregnane X Receptor Element (PXRE) (AID 2282957). The note with it: HepG2 Attagene CIS-FACTORIAL PXRE reporter, mRNA; actives raise or lower the signal. Put shortly: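 Endogenous transcription factor activity in HepG2 was gauged through induction of reporter mRNA driven by a cis-regulating promoter element, sampled 24 h post-treatment. Activity was fitted in both directions against DMSO negative control.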

Test [20] in a line: ATG_PPRE_CIS: Attagene CIS-FACTORIAL HepG2 Assay for human Peroxisome Proliferator-activated Response Element (PPRE) (AID 2282958). The settings on record: HepG2 PPRE cis-element reporter, Attagene transcription factor profiling; actives raise or lower the signal. Put shortly:
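Cells are first transfected transiently with the multiplexed reporter library, then dosed for 24 h. Total RNA is reverse-transcribed, amplified, fluorescently end-labeled and HpaI-cut before capillary electrophoresis; activity is fitted bidirectionally against DMSO controls.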

Transcription factor Sp1 (Homo sapiens), sequence (P08047 whole entry, looked up): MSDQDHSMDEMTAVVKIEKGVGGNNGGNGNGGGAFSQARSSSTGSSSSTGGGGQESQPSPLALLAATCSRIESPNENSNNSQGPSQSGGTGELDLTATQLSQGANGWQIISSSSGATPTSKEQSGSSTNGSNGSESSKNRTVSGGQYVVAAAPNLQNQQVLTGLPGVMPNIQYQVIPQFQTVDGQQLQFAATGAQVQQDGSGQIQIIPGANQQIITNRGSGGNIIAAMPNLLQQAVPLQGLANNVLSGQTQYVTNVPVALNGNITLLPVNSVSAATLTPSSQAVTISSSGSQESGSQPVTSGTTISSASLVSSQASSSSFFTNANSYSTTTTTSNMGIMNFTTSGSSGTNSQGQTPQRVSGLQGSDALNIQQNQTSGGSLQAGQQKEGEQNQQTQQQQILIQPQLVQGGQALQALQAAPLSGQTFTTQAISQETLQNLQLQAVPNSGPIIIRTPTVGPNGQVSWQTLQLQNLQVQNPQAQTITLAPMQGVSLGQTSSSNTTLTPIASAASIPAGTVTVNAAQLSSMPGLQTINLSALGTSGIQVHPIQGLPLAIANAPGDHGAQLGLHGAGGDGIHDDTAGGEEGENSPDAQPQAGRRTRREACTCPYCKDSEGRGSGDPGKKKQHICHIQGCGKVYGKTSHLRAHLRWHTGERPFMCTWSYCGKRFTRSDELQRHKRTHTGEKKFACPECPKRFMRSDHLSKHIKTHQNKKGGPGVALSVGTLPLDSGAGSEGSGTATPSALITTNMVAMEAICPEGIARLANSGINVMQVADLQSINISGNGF
Signal transducer and activator of transcription 3 (Homo sapiens), sequence (P40763 whole entry, looked up, the tested form may be a part): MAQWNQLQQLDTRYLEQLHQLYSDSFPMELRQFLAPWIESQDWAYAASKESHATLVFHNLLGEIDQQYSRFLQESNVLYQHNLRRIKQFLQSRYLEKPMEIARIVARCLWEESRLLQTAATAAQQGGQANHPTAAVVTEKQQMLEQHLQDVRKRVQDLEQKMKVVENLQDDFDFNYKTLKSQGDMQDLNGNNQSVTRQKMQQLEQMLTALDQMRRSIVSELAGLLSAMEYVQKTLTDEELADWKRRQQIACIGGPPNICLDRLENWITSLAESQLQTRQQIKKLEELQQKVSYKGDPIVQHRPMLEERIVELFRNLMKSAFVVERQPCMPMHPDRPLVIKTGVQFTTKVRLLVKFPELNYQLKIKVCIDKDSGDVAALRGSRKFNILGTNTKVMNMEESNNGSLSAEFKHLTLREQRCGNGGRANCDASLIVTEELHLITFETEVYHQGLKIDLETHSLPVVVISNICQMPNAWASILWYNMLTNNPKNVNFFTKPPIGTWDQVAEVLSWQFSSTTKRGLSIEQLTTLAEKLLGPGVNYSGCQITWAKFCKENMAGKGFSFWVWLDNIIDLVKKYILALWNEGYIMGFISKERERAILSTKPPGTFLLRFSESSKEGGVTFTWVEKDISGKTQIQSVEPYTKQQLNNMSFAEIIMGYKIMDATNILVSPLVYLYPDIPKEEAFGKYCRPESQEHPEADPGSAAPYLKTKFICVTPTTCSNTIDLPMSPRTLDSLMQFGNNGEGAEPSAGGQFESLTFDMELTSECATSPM
Hypoxia-inducible factor 1-alpha (Homo sapiens), sequence (Q16665 whole entry, looked up): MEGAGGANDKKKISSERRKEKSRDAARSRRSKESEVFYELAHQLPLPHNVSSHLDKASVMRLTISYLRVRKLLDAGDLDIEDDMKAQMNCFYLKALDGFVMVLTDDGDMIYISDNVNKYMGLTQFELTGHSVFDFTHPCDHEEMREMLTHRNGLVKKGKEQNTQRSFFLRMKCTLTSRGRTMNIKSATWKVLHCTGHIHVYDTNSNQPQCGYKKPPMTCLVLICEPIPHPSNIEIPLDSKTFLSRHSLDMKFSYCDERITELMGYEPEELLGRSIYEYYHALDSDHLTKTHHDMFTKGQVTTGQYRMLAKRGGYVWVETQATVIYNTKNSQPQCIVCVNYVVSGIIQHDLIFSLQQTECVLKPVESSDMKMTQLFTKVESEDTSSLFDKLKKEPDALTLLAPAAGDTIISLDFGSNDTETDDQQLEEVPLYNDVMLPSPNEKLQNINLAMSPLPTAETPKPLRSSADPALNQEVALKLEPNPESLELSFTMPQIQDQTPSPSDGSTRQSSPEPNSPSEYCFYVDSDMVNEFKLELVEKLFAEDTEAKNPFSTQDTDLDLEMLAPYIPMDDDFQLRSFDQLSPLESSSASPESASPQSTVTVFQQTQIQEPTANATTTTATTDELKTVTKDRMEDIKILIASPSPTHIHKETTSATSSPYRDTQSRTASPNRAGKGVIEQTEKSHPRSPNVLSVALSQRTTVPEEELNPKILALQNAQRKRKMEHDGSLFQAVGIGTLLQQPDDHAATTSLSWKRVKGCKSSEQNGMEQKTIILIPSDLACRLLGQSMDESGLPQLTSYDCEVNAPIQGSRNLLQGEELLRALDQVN
Hepatocyte nuclear factor 6 (Homo sapiens), sequence (Q9UBC0 whole entry, looked up): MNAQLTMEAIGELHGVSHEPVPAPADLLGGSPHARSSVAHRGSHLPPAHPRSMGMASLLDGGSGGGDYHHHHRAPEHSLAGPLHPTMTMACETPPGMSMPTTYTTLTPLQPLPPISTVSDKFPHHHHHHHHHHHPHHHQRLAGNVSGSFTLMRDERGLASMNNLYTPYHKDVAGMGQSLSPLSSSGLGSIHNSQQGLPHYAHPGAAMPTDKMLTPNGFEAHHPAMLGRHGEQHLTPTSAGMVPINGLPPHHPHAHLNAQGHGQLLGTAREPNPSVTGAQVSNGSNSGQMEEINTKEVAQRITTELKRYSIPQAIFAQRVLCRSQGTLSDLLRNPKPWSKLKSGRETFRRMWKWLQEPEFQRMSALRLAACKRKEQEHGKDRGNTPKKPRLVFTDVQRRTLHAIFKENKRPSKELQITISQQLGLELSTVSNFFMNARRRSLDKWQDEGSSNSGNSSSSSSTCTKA

With `CCOC(=O)CC(=O)CCl`, the call in [1], in [2], in test [3], in test [4], in [8] and in test [12] was inactive. Besides, the result in [13], in test [14] and in test [15] was inactive. Also, the AC50 in test [5] was 146 µM (active); in test [6] it was 26 µM (active); in test [7], 27.4 µM (active); in [9] it was 26.2 µM (active); in test [10], 23.9 µM (active); in test [11], 26.2 µM (active). Besides, the concentration at half-maximal activity (AC50) in [16] was 36.1 µM (active); in test [17] it was 27 µM (active).
`Oc1c(Cl)cc(Cl)cc1Cl`: the call in [1], in test [2], in test [5], in test [6], in [18] and in [7] was inactive. The compound was classed as inactive in test [19], in test [10], in [11], in test [12], in test [13] and in [14]. The call in [15] and in test [16] was inactive. The AC50 in [3] is 41.6 µM (active).
`O=C(O)CC(O)(CC(=O)O)C(=O)O`: the compound was classed as inactive in [1], in [2], in [4], in [5], in test [6] and in test [7]. Also, the compound was classed as inactive in test [19], in [20], in test [8], in test [9], in test [10] and in test [11]. In addition, the outcome in test [12], in [13], in test [14], in test [15], in test [16] and in test [17] was inactive.
With `ClCCN1CCOCC1`, the call in [1], in test [2], in [3], in test [4], in test [5] and in test [6] was inactive. The compound was classed as inactive in test [20], in test [8], in test [9], in test [10], in [11] and in [12]. The result in [13], in test [14], in test [15], in [16] and in test [17] was inactive.

Source of the values: PubChem BioAssay (EPA / NIEHS).
